# Rows were chosen to be rich in hits. Some 8.3% of all compounds tested hit in one or more screens of this group.
# Lassa entry inh = Lassa virus entry inhibition. AID 540256. actives 1.2% (n = 300,000). Lassa virus pseudotype entry inhibition, cell reporter. Potency, µM (titrated, usually from 37.9 µM), inactives show top-dose activity change, negative = inhibition, most hits filed as inhibitors; calls by dose curve; tested in HEK293 cells; also: potency is read from the fitted curve at half-maximal effect; nearly all actives have a fitted effect of over 50% in size
# HCV inhibitor = blocks hepatitis C virus | actives 3.4% (n = 340,000) | Potency, µM (highest dose often 41.8 µM), for inactives: at the highest dose activity change, negative = inhibition, usual class: inhibitors | AID 651820 | Huh7.5.1 HCVcc-Cre infection, luciferase reporter, 44 h; also: potency is read from the fitted curve at half-maximal effect
#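 Reporter virus HCVcc-Cre (~0.5 moi) infects cells exposed to compound; seeding density 1,000 cells/well with 4 h settling beforehand. Luminescence, 15 sec read, taken 44 h post-infection following a 15 min RT substrate incubation.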
# FBPA Giardia inh = Giardia lamblia aldolase inhibition | A8B2U2 | purified Giardia FBPA | Potency, µM (titrated, usually from 59.6 µM), for the others: at the highest dose activity, negative = inhibition, usual class: inhibitors | actives 0.71% (n = 290,000) | AID 2451; also: potency is read from the fitted curve at half-maximal effect; nearly all actives have a fitted effect of over 55% in size
# Target sequence (A8B2U2 whole entry, looked up): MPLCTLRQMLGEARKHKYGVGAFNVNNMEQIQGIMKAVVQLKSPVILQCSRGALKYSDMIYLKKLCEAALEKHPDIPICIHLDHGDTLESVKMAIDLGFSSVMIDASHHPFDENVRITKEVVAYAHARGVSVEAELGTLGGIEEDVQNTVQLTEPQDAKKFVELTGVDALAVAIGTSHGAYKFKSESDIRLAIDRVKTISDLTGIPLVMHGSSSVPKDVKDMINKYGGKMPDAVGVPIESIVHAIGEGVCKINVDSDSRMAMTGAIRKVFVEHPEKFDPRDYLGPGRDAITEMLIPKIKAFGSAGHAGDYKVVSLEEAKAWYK
#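 40 nM FBPA preincubated 10 min at RT with compound (up to 57.5 uM final), then substrate plus GAPDH/TPI/NAD/arsenate coupling and diaphorase/resazurin added. Fluorescence read after 20 min at RT, 525/598 nm.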
# HCMV antiviral = blocks human cytomegalovirus replication. AID 1259415. actives 4.5% (n = 410,000). activity change, negative = inhibition, % at 57.5 µM. HFF cells, HCMV-luciferase reporter, 72 h; hits give low values; in the data active = activity change below about -60%; inconclusive = no clear call, values can overlap the other calls; inactive = above about -39%
#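 Human foreskin fibroblasts infected with luciferase-reporter HCMV at MOI 1 PFU/cell, compounds at two doses. Luciferase measured 72 h post infection; normalized to buffer-only basal and Salinomycin (10uM) controls.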
# FMDV antiviral = foot and mouth disease virus antiviral activity; FMDV antiviral cell-based qHTS; Potency, µM (titrated, usually from 57.9 µM), without a hit: at the highest dose activity change, negative = inhibition, actives largely listed as inhibitors; actives 1.2% (n = 410,000); AID 1159524; calls by dose curve; tested in HEK293T cells; also: read-out not given here; potency is read from the fitted curve at half-maximal effect; nearly all actives have a fitted effect of over 45% in size
# MARV entry inh = blocks Marburg virus binding to or entry into cells; Marburg virus pseudotyped entry inhibition, cell reporter; Potency, µM (doses to about 37.8 µM), for inactives: at the highest dose activity change, negative = inhibition, hits mostly inhibitors; actives 1.8% (n = 300,000); AID 540276; calls by dose curve; tested in HEK293 cells; also: potency is read from the fitted curve at half-maximal effect
# Active calls of the source: *; ? = inconclusive; / = not tested or not shown; [ ] = another dose, or the depositor's remark. Unless noted, calls follow the shape of the dose curve; as a rule, active = well fitted curve in the direction sought with a large enough effect; inconclusive = small, poorly fitted or top-dose-only effect, or another doubt; inactive = no such curve, though single readings can be large; an effect the other way counts as inactive or inconclusive. % is scaled to controls: 0 for no effect and ±100 for the full control effect.
SMILES,Lassa entry inh,HCV inhibitor,FBPA Giardia inh,HCMV antiviral,FMDV antiviral,MARV entry inh
Cc1snc(SCc2ccc(F)cc2)c1C#N,-7%,11%,10%,0,1%,0%[46.1 µM]
Cc1cccc(OCC(=O)NCC(=O)N/N=C/c2cc(Br)ccc2OCc2ccccc2)c1,-1%[46.1 µM],7%,-27%,-5,21%,?
CC(C)(C)C(=O)NC(=S)Nc1cc(C(=O)O)ccc1Cl,14%,12%,11%,-61*,5%,?
CCOC(=O)c1cc(C)sc1NC(=O)CSc1nnnn1C,4%,/,-5%,-15,-1%,6%
COc1ccc(C(=O)N/N=C/c2cc(Br)ccc2O)cc1OC,2.5µM*,11µM*,22%,-97*,-13%,8.9µM*
CCOc1ccc(CNC(=O)C2CCN(c3nnc(C)c4c(C)n(-c5ccc(C)cc5)nc34)CC2)cc1,/,13µM*,-2%,-74*,?,/
Cc1noc(-c2ccc(-c3noc(-c4ccc(Cl)cc4)n3)cc2)n1,-11%[46.1 µM],/,/,6,-5%,/
O=C(N/N=C/c1c(O)ccc2ccccc12)c1[nH]ncc1Br,16µM*,?,-22%,-99*,64%,?
Cc1cccc(NC(=O)N2CCN(Cc3ccc(Cl)cc3)CC2)c1,?,?,-6%,-63*,-28%,?
Cc1cc2oc(C(=O)N(Cc3ccc(N(C)C)cc3)Cc3ccco3)c(C)c2cc1Cl,-27%[46.1 µM],/,/,-14,-4%,-1%[46.1 µM]
COc1ccc(NC(=O)c2cc3cc(OC)ccc3oc2=O)cc1,/,4%,/,-16,1%,/
O=C(NNC(=O)c1cccnc1SCc1cccc([N+](=O)[O-])c1)c1cccnc1,-1%,3%,0%,-6,0%,-18%
Cc1ccc2nc(N(CCCN(C)C)C(=O)c3ccc4c(c3)CCCC4)sc2c1,?,11µM*,-11%,-77*,?,?
CC(C)c1ccccc1OCC(=O)NCC(c1cccs1)N1CCOCC1 (centres undefined),-20%,?,0%,-15,32µM*,?
O=S(=O)(c1ccc(NC(=S)NCCC(c2ccccc2)c2ccccc2)cc1)N1CCOCC1,3.5µM*,?,0%,-99*,?,10µM*
COc1cccc(CN2CCCC(c3nc(C)ncc3-c3ccc(F)cc3)C2)c1OC (centres undefined),/,/,/,/,-10%,/
COc1cc2c(cc1OC)C(COc1ccc3c(C)cc(=O)oc3c1)N(C(=O)c1ccccc1C)CC2 (centres undefined),-16%[46.1 µM],/,/,10,-28%,?
CCOC(=O)c1c(NC(=O)C2c3ccccc3Oc3ccccc32)sc(C(=O)N(CC)CC)c1C,?,7.1µM*,2%,/,?,13µM*
O=C(N/N=C/c1cc(Cl)ccc1O)c1ccccc1Br,/,?,12%,-100*,19%,/
CO[C@@H]1COC(=O)[C@H](C)NC(=O)[C@@H](C)COC(=O)CCC[C@H]1C,/,/,2%[12.9 µM],/,/,/
COc1ccccc1NC(=S)NNC(=O)c1cc(C)nn1C,2%,-3%,3%,-103*,-1%,?
Cc1ccc(-n2c(SCC(=O)NCc3ccccc3)nc3n[nH]c(C)c3c2=N)cc1Cl,?,/,/,-33,-18%,/
Cc1cccc(-n2nnc(-c3nc(-c4cccs4)no3)c2N)c1,?,/,/,53,43%,/
COc1ccc(C2/C=C\CN(C(=O)C3CC3)C(C)C(=O)N2Cc2ccc(F)cc2)cc1 (centres undefined),/,/,0%,/,/,/
Cc1cccc(-c2ccc3[nH]c4c(c3c2)CCN2C[C@@H]([C@H](C)O)[C@@H](N(C)C(=O)Nc3ccc(F)cc3)C[C@@H]42)c1,/,/,/,-6,-16%,/
SMILES,Lassa entry inh,HCV inhibitor,FBPA Giardia inh,HCMV antiviral,FMDV antiviral,MARV entry inh
C/C(=N/NC(=O)c1ccncc1)c1ccccc1,-2%,2%,-6%,16,30%,?
COc1ccc(C(=Cc2cc(OC)c(OC)cc2[N+](=O)[O-])C(=O)O)cc1,-3%,-20%,/,-99*,-3%,0%
CC(C)c1c(C(=O)NCC2(N3CCCCC3)CCCC2)cnn1-c1nccc(-c2ccco2)n1,/,/,/,/,1%,/
COc1ccc(C2CC(c3ccccc3)Oc3cc(OC)c(OC)c(OC)c32)cc1 (centres undefined),/,/,-19%,/,/,/
CC(C)(C)C1CCC(OCC(O)CN2CCN(Cc3ccccc3)CC2)CC1 (centres undefined),/,32µM*,-13%,0,?,/
CC12C=C(/C=C/c3ccc(F)cc3)C(C)(C1)C(c1ccc(F)cc1)CC2=O (centres undefined),/,/,2%[12.9 µM],/,/,9%[14.2 µM]
COC1=C[C@H](C(=O)NCc2ccccc2)[C@H](C)[C@@H](c2ccccc2)CC1=O,/,/,/,/,/,-1%[14.2 µM]
Cc1ccc(C)n1-c1nnc(N2CCCC(C(=O)Nc3ccc(C(C)C)cc3)C2)s1 (centres undefined),4%[46.1 µM],/,/,-32,?,5%[46.1 µM]
CC(C)c1ccc(NC(=O)C2CCN(S(=O)(=O)c3ccc4c(c3)NC(=O)CO4)CC2)cc1,/,?,/,-68*,?,/
CCN1CCN(c2ccc(NC(=O)c3ccc([N+](=O)[O-])o3)cc2Cl)CC1,?,?,-20%,-96*,44%,?
O=C(O)C[C@@H]1C(=O)O[C@@H]2C(COC(=O)c3cc(O)c(O)c(O)c3)O[C@@H](OC(=O)c3cc(O)c(O)c(O)c3)[C@@H](OC(=O)c3cc(O)c(O)c4c3[C@H]1[C@H](O)C(=O)O4)[C@H]2OC(=O)c1cc(O)c(O)c(O)c1 (some centres undefined),/,/,4µM*,/,/,/
COc1cccc2c1C(=O)c1c(O)c3c(c(O)c1C2=O)C[C@@](O)(C(=O)CO)C[C@@H]3O[C@H]1C[C@H](N)[C@H](O)[C@H](C)O1,0.37µM*,0%[8.37 µM],?,-98*,?,0.73µM*
Cc1ccc(CNc2ncnc3onc(C)c23)cc1,5%[46.1 µM],/,/,-37,?,/
CCn1nnc(-c2ccccc2NC(=O)c2cnccn2)n1,8%,11µM*,/,-6,-25%,-1%
O=C(Nc1ccc(S(=O)(=O)N2CCCC2)cc1)c1ccc([N+](=O)[O-])cc1,?,-16%,18%,9,-24%,-13%[46.1 µM]
CC(=O)N1c2ccc(S(=O)(=O)N3CCC(C(=O)Nc4cc(C)cc(C)c4)CC3)cc2CC1C (centres undefined),/,3%,/,-61*,-24%,/
O=C1CN(c2nc(-c3cccs3)nc3sc4c(c23)CCCC4)CCN1,?,5.6µM*,-11%,0,44%,?
CN(C(=O)COC(=O)c1c2c(nc3ccccc13)/C(=C/c1cccc([N+](=O)[O-])c1)CCC2)C1CCS(=O)(=O)C1 (centres undefined),?,1.8µM*,-5%,?,-10%,?
CCC(=O)NC(c1cccs1)c1cc(Cl)c2ccccc2c1O (centres undefined),/,/,/,3,-13%,/
Cc1cc(NCCCn2ccnc2)n2nc(C)c(-c3ccc(Cl)cc3)c2n1,-10%,10µM*,12%,-38,-21%,?
COc1cc(N2CCC(O)CC2)ccc1Nc1nnc(Cl)c(Nc2ccccc2S(C)(=O)=O)n1,/,?,/,/,20µM*,/
O=C(Nc1ccc(F)cc1F)c1cc2c(=O)n3ccccc3nc2s1,17%[46.1 µM],/,/,7,14%,10%[46.1 µM]
CCC(=O)c1cc(F)c(N2CCN(S(=O)(=O)c3ccc(C)cc3)CC2)cc1C,-24%,13µM*,0%,-26,?,?
Cc1ccccc1OCCn1cc(C(=S)N2CCCC2)c2ccccc21,-3%,11µM*,/,-26,-24%,?
Cc1cccc(Cl)c1NC(=O)N1CCCN(c2nc3ccc(Cl)cc3s2)CC1,/,7.1µM*,3%,-35,?,/
